Screens as filed in PubChem.
A selection: hits, their analogues and other compounds. The true share with any hit is near 12%.
HP1b binding inh: HTS for Inhibitors of HP1-beta Chromodomain Interactions with Methylated Histone Tails; AlphaScreen HP1-beta / biotin-H3K9me3 peptide binding; Chromobox protein homolog 1 (Homo sapiens), P83916; hit rate 0.56% among 390,000; Potency, µM (titrated, usually from 114 µM), most hits filed as inhibitors; also: nearly all actives have a fitted effect of over 70% in size
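Compound inhibition of the preformed complex between 50 nM HP1-beta and 50 nM biotinylated H3K9me3 peptide was read by AlphaScreen. Buffer was PBS pH 7.4 with 0.01% Tween-20. Incubations ran 30 min at room temperature, with 10 ug/mL donor/acceptor beads.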
G9a inh: qHTS Assay for Inhibitors of Histone Lysine Methyltransferase G9a; Potency, µM (titrated, usually from 102 µM), actives largely listed as inhibitors; G9a H3K9 monomethylation, AlphaScreen, 2 h; hit rate 8.8% among 350,000; AID 504332, 2011; also: nearly all actives have a fitted effect of over 75% in size
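Signal arises when biotinylated H3K9 peptide, once monomethylated, bridges streptavidin donor and antibody-captured acceptor beads. Enzyme at 20 nM was preincubated 15 min with test compounds; peptide 500 nM and SAM 20 uM then reacted for 2 h.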
BAZ2B block: qHTS Assay for Inhibitors of BAZ2B | Bromodomain adjacent to zinc finger domain protein 2B (Homo sapiens), Q9UIF8 | AlphaScreen BAZ2B-H3K14Ac peptide displacement | Potency, µM (doses to about 114 µM), hits mostly inhibitors | hit rate 4.4% among 360,000 | AID 504333, 2011; also: nearly all actives have a fitted effect of over 60% in size
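Multi-concentration screen (max 110 uM) measuring displacement of acetylated histone H3 peptide from BAZ2B by AlphaScreen, using 50 nM protein, 50 nM peptide and 10 ug/mL streptavidin donor plus Ni-chelate acceptor beads.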
L3MBTL1 inh: qHTS Assay for the Inhibitors of L3MBTL1; AlphaScreen L3MBTL1–H3K9me1 peptide binding; Potency, µM (top dose mostly 57.1 µM), actives largely listed as inhibitors; hit rate 0.66% among 230,000; AID 485360, 2010; also: nearly all actives have a fitted effect of over 60% in size
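AlphaScreen proximity signal between nickel-chelate acceptor and streptavidin donor beads (final 10 ug/mL) reports binding of 50 nM L3MBTL1 to 75 nM biotin-H3 K9me1 peptide; complex incubated with compounds 30 min at room temperature; cefsulodin titration as control.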
JMJD2A Tudor inh: qHTS Assay for Inhibitors of JMJD2A-Tudor Domain; AlphaScreen JMJD2A-Tudor / H3K4me3 peptide binding; Potency, µM (top dose mostly 114 µM), most hits filed as inhibitors; hit rate 4.4% among 390,000; AID 504339, 2011; also: nearly all actives have a fitted effect of over 50% in size
Sfp inh: qHTS Assay for Inhibitors of Bacillus subtilis Sfp phosphopantetheinyl transferase (PPTase); 4'-phosphopantetheinyl transferase ffp (Bacillus subtilis), Q9F4F7; Biochemical Sfp PPTase activity, qHTS; Potency, µM, actives largely listed as inhibitors; hit rate 3.5% among 310,000;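 also: the enzyme is Sfp with the accession as filed and its product quenches rhodamine fluorescence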
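Fluorescence-quenching assay with 15 nM Sfp, 5 uM rhodamine-CoA and 12.5 uM BHQ-2-labelled ybbR peptide in pH 7.6 Hepes/MgCl2 buffer. Enzyme was pre-incubated with compound for 15 min at room temperature. Rate was taken from the 30-min fluorescence change (525/598 nm).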
Large screens that a line does not name were inactive. Calls follow the shape of the dose curve; as a rule, active = well fitted curve in the direction sought with a large enough effect; inconclusive = small, poorly fitted or top-dose-only effect, or another doubt; inactive = no such curve, though single readings can be large; an effect the other way counts as inactive or inconclusive.

NC(=O)C1CCN(Cc2cccc(OCc3ccccc3)c2)CC1	HP1b binding inh inconclusive, BAZ2B block inconclusive, JMJD2A Tudor inh 2.5µM (no result: G9a inh)
CC(=O)N[C@@H](CCCNC(=N)N)C(=O)N[C@H](CC1CCCCC1)C(=O)N[C@@H]1CCC2SC[C@@H](C(=O)N[C@H](CCCNC(=N)N)C(=O)N[C@H](Cc3ccc(Cl)cc3)C(N)=O)N2C1=O (stereo partly specified)	none (no result: HP1b binding inh, G9a inh, BAZ2B block, L3MBTL1 inh, JMJD2A Tudor inh)
[O-][n+]1cccc2cccc(O)c21	none (no result: G9a inh, BAZ2B block, L3MBTL1 inh, Sfp inh)
COC(=O)c1c(C)oc2ccc(N(C(=O)c3ccncc3)S(=O)(=O)c3cc(C)c(C)cc3C)cc12	G9a inh 10µM (no result: L3MBTL1 inh, Sfp inh)
O=[N+]([O-])c1cccc(/C=N/n2c(-c3cccnc3)n[nH]c2=S)c1	HP1b binding inh inconclusive, G9a inh 1.8µM, JMJD2A Tudor inh 4µM, Sfp inh inconclusive
O=C(O)c1ccc(Cl)c(S(=O)(=O)N(Cc2ccccc2)c2ccc(Cl)cc2)c1	G9a inh 50µM (no result: L3MBTL1 inh)
CC(=O)N1CCCc2cc(S(=O)(=O)NCc3ccccc3Cl)ccc21	none (no result: L3MBTL1 inh, Sfp inh)
COc1ccc(/C=C/C(=O)c2ccc([N+](=O)[O-])o2)cc1OC	none (no result: Sfp inh)
O=[N+]([O-])c1cc(Br)c(Nc2ccccc2)c([N+](=O)[O-])c1	HP1b binding inh inconclusive, G9a inh 39.8µM, BAZ2B block 14.1µM, JMJD2A Tudor inh 20µM (no result: L3MBTL1 inh)
Cc1cc(C)cc(NC2=CC(c3cccc(F)c3)N(c3cc(C)cc(C)c3)C2=O)c1 (stereo unspecified)	none (no result: L3MBTL1 inh, Sfp inh)
CCNC(=S)NNC(=O)CSc1nc2ccccc2[nH]1	G9a inh 45µM
COc1ccc(CCNC(=O)COC(=O)c2ccco2)cc1OC	none
O=C(O)c1cc(S(=O)(=O)NC(Cc2c[nH]c3ccccc23)C(=O)O)ccc1Cl (stereo unspecified)	G9a inh 44.7µM (no result: L3MBTL1 inh)
CC(C(=O)NCc1ccccc1F)n1ccc2cc(S(=O)(=O)N3CCCC3)ccc21 (stereo unspecified)	none (no result: L3MBTL1 inh, Sfp inh)
CSc1ncccc1C(=O)NCC1CCCCC1	none (no result: BAZ2B block)
Cc1cc(=O)n2[nH]c(-c3ccc(F)cc3)cc2n1	none
COc1cc(OC)c(OC)cc1/C=N/NC(=O)c1cccc(S(=O)(=O)N2CCOCC2)c1	G9a inh inconclusive
O=C(COC(=O)c1ccc(-c2ccc([N+](=O)[O-])cc2)o1)NC(=O)NC1CCCCC1	G9a inh 40µM, Sfp inh inconclusive
CC1(C)CC(=O)C(CC(=O)NC(=O)NCc2ccccc2)=C(O)C1	none
Cc1ccc(-n2nc(C)c3c(C(=O)NCc4ccc(F)cc4)cc(C)nc32)cc1	none (no result: L3MBTL1 inh, Sfp inh)
O=C(COc1ccc(S(=O)(=O)NC2CCCCC2)cc1Cl)NCc1cccnc1	G9a inh inconclusive, Sfp inh 17.8µM
O=C(NCc1ccco1)c1cccc(NS(=O)(=O)c2cccc(F)c2)c1	none
O=C(OCC#CCSc1nnc(-c2ccc3ccccc3c2)o1)c1cccs1	none (no result: HP1b binding inh, G9a inh, BAZ2B block, L3MBTL1 inh, Sfp inh)
CN1CCN(C(=O)c2ccc(CS(=O)Cc3ccc(Cl)cc3)o2)CC1 (stereo unspecified)	none (no result: L3MBTL1 inh)
O=c1cc(O)nc(SC23CC4CC(CC(C4)C2)C3)[nH]1	G9a inh 45µM
Cc1c(NC(=O)COC(=O)c2cc(-c3ccc(-c4ccccc4)cc3)nc3ccccc23)c(=O)n(-c2ccccc2)n1C	Sfp inh 50µM
NC(=O)C1CCCN1C(=O)C(Cc1cnc[nH]1)NC(=O)C1CCC(=O)N1 (stereo unspecified)	none (no result: HP1b binding inh, G9a inh, BAZ2B block, L3MBTL1 inh, JMJD2A Tudor inh)
Cc1ccc2[nH]c3c(=O)n(CC(=O)N4CCN(c5ccccc5F)CC4)ncc3c2c1	none (no result: L3MBTL1 inh, Sfp inh)
COc1ccccc1NC(=O)N1CCC(CN2CCc3ccccc3C2)CC1	none (no result: L3MBTL1 inh, Sfp inh)
Cn1c(=O)cc2c3c(c(N4CCCCC4)ccc31)C(=O)c1ccccc1-2	HP1b binding inh inconclusive, G9a inh 14.1µM, BAZ2B block 10µM, L3MBTL1 inh inconclusive, JMJD2A Tudor inh 35.5µM
N#Cc1ccc(COn2nnc3ccccc32)cc1	G9a inh 89µM
